Data from PubChem BioAssay (EPA / NIEHS).
Activity calls are given as the source filed them. The calls were made as follows: active = hit-call score of the fitted dose curve at least 0.9, where 1 is the maximum; inactive = score below 0.9.

Assays:
Settings in all cases: mRNA level, 48 h; actives raise or lower the signal
[1] = read-out: Alkaline Phosphatase, Placental (ALPP) gene, ALPP (gene 250); test: LTEA_HepaRG_ALPP: Life Technologies and Expression Analysis (LTEA) Assay for Alkaline Phosphatase, Placental (ALPP) gene using HepaRG (AID 2283468)
How it was run: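 HepaRG cells plated 48 h, then exposed in duplicate for 48 h in serum-free induction medium to 8-point half-log series from 100 uM in 0.5% DMSO. ALPP mRNA by TaqMan qRT-PCR, normalized to ACTB/GAPDH/POLR2A; bidirectional fit versus DMSO.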

[2] = read-out: Bcl-2 (BAD) gene, BAD (gene 572); test: LTEA_HepaRG_BAD: Life Technologies and Expression Analysis (LTEA) Assay for Bcl-2 (BAD) gene using HepaRG (AID 2283469)
How it was run: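 Read-out: qRT-PCR of BAD mRNA, normalized to three housekeeping genes. Human HepaRG cultures got 48 h chemical exposure in 0.5% DMSO, duplicate eight-point half-log series topping at 100 uM. Gain or loss of signal fitted versus DMSO vehicle.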

[3] = read-out: Bcl-2 (BAX) gene, BAX (gene 581); test: LTEA_HepaRG_BAX: Life Technologies and Expression Analysis (LTEA) Assay for Bcl-2 (BAX) gene using HepaRG (AID 2283470)
How it was run: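 Human HepaRG cells treated in duplicate for 48 h across eight concentrations (max 100 uM, 0.5% DMSO); BAX expression measured by qRT-PCR.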

[4] = read-out: adenosine kinase (ADK) gene, ADK (gene 132); test: LTEA_HepaRG_ADK: Life Technologies and Expression Analysis (LTEA) Assay for adenosine kinase (ADK) gene using HepaRG (AID 2283471)
How it was run: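 HepaRG (human liver), 48 h chemical exposure, 8-pt half-log series, top 100 uM, 0.5% DMSO vehicle. Readout: ADK mRNA by qRT-PCR vs housekeeping genes; bidirectional curve fit relative to DMSO baseline.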

[5] = read-out: Alpha-fetoprotein (AFP) gene, AFP (gene 174); test: LTEA_HepaRG_AFP: Life Technologies and Expression Analysis (LTEA) Assay for Alpha-fetoprotein (AFP) gene using HepaRG (AID 2283472)
How it was run: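 Measures AFP mRNA change in HepaRG after 48 h chemical exposure (8 half-log concentrations, highest 100 uM, 0.5% DMSO). Fold change relative to DMSO, fitted in both directions.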

BCL2L11 (gene 10018) = test: LTEA_HepaRG_BCL2L11: Life Technologies and Expression Analysis (LTEA) Assay for Bcl-2 (BCL2L11) gene using HepaRG (AID 2283473)
How it was run: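 Differentiated human HepaRG cells were exposed 48 h in serum-free induction medium to eight half-log concentrations up to 100 uM in 0.5% DMSO, in duplicate. BCL2L11 mRNA was quantified by TaqMan qRT-PCR, normalized to ACTB, GAPDH and POLR2A; induction or repression fitted versus DMSO.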

[6] = read-out: Apolipoprotein A-V (APOA5) gene, APOA5 (gene 116519); test: LTEA_HepaRG_APOA5: Life Technologies and Expression Analysis (LTEA) Assay for Apolipoprotein A-V (APOA5) gene using HepaRG (AID 2283474)
How it was run: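 Differentiated HepaRG cells in serum-free induction medium, exposed 48 h in duplicate to eight half-log concentrations topping at 100 uM (0.5% DMSO). APOA5 mRNA by Fluidigm TaqMan qRT-PCR, normalized to ACTB, GAPDH and POLR2A; bidirectional fit versus DMSO.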

[7] = read-out: Apoptosis regulator Bcl-2 (Homo sapiens) (UniProt P10415); test: LTEA_HepaRG_BCL2: Life Technologies and Expression Analysis (LTEA) Assay for Bcl-2 gene using HepaRG (AID 2283475)
How it was run: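 Each chemical was tested in duplicate on HepaRG cultures held in serum-free induction medium for 48 h, highest concentration 100 uM with half-log dilutions. Transcript levels came from multiplexed qRT-PCR, normalised to housekeeping genes; activity was scored in either direction relative to DMSO.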

[8] = read-out: Bcl-2 (BID) gene, BID (gene 637); test: LTEA_HepaRG_BID: Life Technologies and Expression Analysis (LTEA) Assay for Bcl-2 (BID) gene using HepaRG (AID 2283476)
How it was run: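 Assay used HepaRG hepatic cells treated 48 h in serum-free medium with half-log dilutions from 100 uM. Endpoint: BID mRNA, qRT-PCR, normalized to ACTB/GAPDH/POLR2A.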

Caspase-3 (Homo sapiens) = Caspase-3 (Homo sapiens) (UniProt P42574); test: LTEA_HepaRG_CASP3: Life Technologies and Expression Analysis (LTEA) Assay for cysteine-aspartic acid protease (CASP3) using HepaRG (AID 2283477)
Chain of Caspase-3 (Homo sapiens) (P42574 whole entry, looked up): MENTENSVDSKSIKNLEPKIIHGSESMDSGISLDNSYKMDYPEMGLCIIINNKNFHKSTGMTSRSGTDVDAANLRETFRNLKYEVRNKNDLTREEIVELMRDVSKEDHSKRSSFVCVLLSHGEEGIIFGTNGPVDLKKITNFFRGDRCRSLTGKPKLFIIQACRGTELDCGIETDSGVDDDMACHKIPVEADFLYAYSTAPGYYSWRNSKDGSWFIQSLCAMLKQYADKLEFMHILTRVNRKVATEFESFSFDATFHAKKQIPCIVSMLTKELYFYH
How it was run: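 Differentiated HepaRG cells, plated 48 h, were treated in duplicate in serum-free induction medium for 48 h with eight half-log concentrations up to 100 uM in 0.5% DMSO. CASP3 mRNA measured by qRT-PCR, normalized to ACTB, GAPDH, POLR2A.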

[9] = read-out: Cytochrome P450 (CYP24A1), CYP24A1 (gene 1591); test: LTEA_HepaRG_CYP24A1: Life Technologies and Expression Analysis (LTEA) Assay for Cytochrome P450 (CYP24A1) using HepaRG (AID 2283478)
How it was run: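 HepaRG cells plated 48 h, then exposed in duplicate in serum-free induction medium for 48 h to 8-point half-log series from 100 uM in 0.5% DMSO. CYP24A1 mRNA by Fluidigm qRT-PCR, normalized to ACTB, GAPDH, POLR2A; bidirectional fit versus DMSO.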

[10] = read-out: Cytochrome P450 (CYP1A2), CYP1A2 (gene 1544); test: LTEA_HepaRG_CYP1A2: Life Technologies and Expression Analysis (LTEA) Assay for Cytochrome P450 (CYP1A2) using HepaRG (AID 2283479)
How it was run: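 Differentiated human HepaRG cells in serum-free induction medium exposed 48 hours in duplicate to 8 half-log concentrations from 100 uM, 0.5% DMSO. CYP1A2 mRNA quantified by qRT-PCR, normalized to ACTB, GAPDH and POLR2A; bidirectional fitting versus DMSO.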

[11] = read-out: cysteine-aspartic acid protease (CASP8), CASP8 (gene 841); test: LTEA_HepaRG_CASP8: Life Technologies and Expression Analysis (LTEA) Assay for cysteine-aspartic acid protease (CASP8) using HepaRG (AID 2283480)
How it was run: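 CASP8 transcript measured by TaqMan qRT-PCR with ACTB/GAPDH/POLR2A normalization, after 48 h chemical exposure of HepaRG cells in serum-free induction medium. Eight concentrations, top 100 uM, half-log steps, 0.5% DMSO vehicle; fits in both directions versus DMSO.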

[12] = read-out: Cytochrome P450 (CYP2B6), CYP2B6 (gene 1555); test: LTEA_HepaRG_CYP2B6: Life Technologies and Expression Analysis (LTEA) Assay for Cytochrome P450 (CYP2B6) using HepaRG (AID 2283481)
How it was run: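 Differentiated human HepaRG cells in serum-free induction medium, dosed in duplicate for 48 h over 8 half-log concentrations topping at 100 uM (0.5% DMSO). CYP2B6 mRNA measured by TaqMan qRT-PCR, normalized to ACTB, GAPDH, POLR2A; bidirectional fit versus DMSO.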

[13] = read-out: Cytochrome P450 2C19 (Homo sapiens) (UniProt P33261); test: LTEA_HepaRG_CYP2C19: Life Technologies and Expression Analysis (LTEA) Assay for CYP2C19 using HepaRG (AID 2283482)
How it was run: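 Differentiated HepaRG cells in serum-free induction medium exposed 48 h in duplicate, 8 concentrations from 100 uM by half-log steps in 0.5% DMSO. CYP2C19 mRNA measured by TaqMan qRT-PCR, normalized to ACTB, GAPDH, POLR2A. Bidirectional fit versus DMSO.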

CYP2C8 (gene 1558) = test: LTEA_HepaRG_CYP2C8: Life Technologies and Expression Analysis (LTEA) Assay for CYP2C8 using HepaRG (AID 2283483)
How it was run: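 CYP2C8 expression measured by TaqMan qRT-PCR and normalized to three housekeeping genes. HepaRG cultures were treated for 48 h with an eight-point half-log series topping at 100 uM, vehicle 0.5% DMSO, duplicates; fitted both directions against DMSO.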

CYP2C9 (gene 1559) = test: LTEA_HepaRG_CYP2C9: Life Technologies and Expression Analysis (LTEA) Assay for CYP2C9 using HepaRG (AID 2283484)
How it was run: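 CYP2C9 transcript level, quantified by TaqMan qRT-PCR against three housekeeping genes, was fitted bidirectionally relative to 0.5% DMSO. HepaRG cultures were treated 48 h, in duplicate, at eight half-log concentrations topping at 100 uM.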

CYP2E1 (gene 1571) = test: LTEA_HepaRG_CYP2E1: Life Technologies and Expression Analysis (LTEA) Assay for CYP2E1 using HepaRG (AID 2283485)
How it was run: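 Assay uses 48 h exposure of HepaRG hepatic cells, eight concentrations to 100 uM. Expression of CYP2E1 is quantified by TaqMan qRT-PCR with ACTB, GAPDH and POLR2A normalization; curves fitted in both directions relative to vehicle.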

CYP4A11 (gene 1579) = test: LTEA_HepaRG_CYP4A11: Life Technologies and Expression Analysis (LTEA) Assay for CYP4A11 using HepaRG (AID 2283486)
How it was run: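 Differentiated HepaRG cells, 48 h after plating, exposed in duplicate for 48 h to 8 half-log concentrations up to 100 uM in 0.5% DMSO in serum-free induction medium. CYP4A11 mRNA measured by TaqMan qRT-PCR, normalized to ACTB, GAPDH and POLR2A.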

[14] = read-out: Cytochrome P450 3A4 (Homo sapiens) (UniProt P08684); test: LTEA_HepaRG_CYP3A4: Life Technologies and Expression Analysis (LTEA) Assay for CYP3A4 using HepaRG (AID 2283487)
How it was run: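 CYP3A4 transcript measured by TaqMan qRT-PCR and normalized to three housekeeping genes after 48 h chemical exposure of human HepaRG cells. Top concentration 100 uM, half-log steps, 0.5% DMSO vehicle; gain or loss fitted against DMSO baseline.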

Measured: outcome

Chain of Cytochrome P450 3A4 (Homo sapiens) (P08684 whole entry, looked up): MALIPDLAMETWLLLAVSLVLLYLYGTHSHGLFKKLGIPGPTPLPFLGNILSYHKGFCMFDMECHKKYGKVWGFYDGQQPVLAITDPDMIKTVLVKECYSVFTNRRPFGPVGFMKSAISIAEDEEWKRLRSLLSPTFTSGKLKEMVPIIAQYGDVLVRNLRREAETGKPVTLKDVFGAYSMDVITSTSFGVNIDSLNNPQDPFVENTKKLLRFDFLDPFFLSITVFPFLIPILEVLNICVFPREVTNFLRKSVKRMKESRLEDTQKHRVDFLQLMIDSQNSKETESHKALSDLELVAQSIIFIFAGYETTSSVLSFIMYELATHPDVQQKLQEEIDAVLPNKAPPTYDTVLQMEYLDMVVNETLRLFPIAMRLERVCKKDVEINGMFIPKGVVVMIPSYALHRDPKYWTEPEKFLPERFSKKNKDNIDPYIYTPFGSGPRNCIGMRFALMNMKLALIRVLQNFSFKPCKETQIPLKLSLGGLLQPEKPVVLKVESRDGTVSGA
Chain of Cytochrome P450 2C19 (Homo sapiens) (P33261 whole entry, looked up): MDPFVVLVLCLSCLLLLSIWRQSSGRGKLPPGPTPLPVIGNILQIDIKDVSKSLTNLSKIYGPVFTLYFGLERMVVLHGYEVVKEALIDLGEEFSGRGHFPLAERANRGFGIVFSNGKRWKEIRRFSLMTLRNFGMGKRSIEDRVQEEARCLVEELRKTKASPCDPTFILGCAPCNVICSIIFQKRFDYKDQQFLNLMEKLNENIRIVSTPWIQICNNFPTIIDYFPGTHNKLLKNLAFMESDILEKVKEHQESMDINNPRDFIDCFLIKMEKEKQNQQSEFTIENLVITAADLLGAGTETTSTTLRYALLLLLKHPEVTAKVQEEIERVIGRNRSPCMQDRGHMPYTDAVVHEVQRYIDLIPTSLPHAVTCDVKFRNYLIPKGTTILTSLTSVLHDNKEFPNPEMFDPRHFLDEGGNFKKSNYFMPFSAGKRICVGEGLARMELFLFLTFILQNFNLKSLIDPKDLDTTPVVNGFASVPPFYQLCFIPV
Chain of Apoptosis regulator Bcl-2 (Homo sapiens) (P10415 whole entry, looked up): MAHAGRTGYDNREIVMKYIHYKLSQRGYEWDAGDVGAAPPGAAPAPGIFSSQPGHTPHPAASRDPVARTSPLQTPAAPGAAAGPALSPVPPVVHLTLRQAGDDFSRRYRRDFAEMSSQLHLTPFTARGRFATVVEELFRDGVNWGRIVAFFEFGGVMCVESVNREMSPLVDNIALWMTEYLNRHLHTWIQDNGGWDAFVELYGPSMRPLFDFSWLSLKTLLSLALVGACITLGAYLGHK

CS(=O)(=O)OCCCCOS(C)(=O)=O
inactive: all assays above
